Hit rate of the full screen: of about 290,000 compounds, about 11,000 (3.8%) were called active. The full list was thinned out, with actives kept by preference. A number with no mark means an inactive call.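 The calls were made as follows: active = mean replicate inhibition above about 79%, with every replicate also reaching it (limit read from the data); inconclusive = only one of the two criteria met; inactive = mean below limit and not every replicate reaching it.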
Biological target: FAD-linked sulfhydryl oxidase ALR (Homo sapiens) (UniProt P55789)
Sequence (P55789 whole entry, looked up): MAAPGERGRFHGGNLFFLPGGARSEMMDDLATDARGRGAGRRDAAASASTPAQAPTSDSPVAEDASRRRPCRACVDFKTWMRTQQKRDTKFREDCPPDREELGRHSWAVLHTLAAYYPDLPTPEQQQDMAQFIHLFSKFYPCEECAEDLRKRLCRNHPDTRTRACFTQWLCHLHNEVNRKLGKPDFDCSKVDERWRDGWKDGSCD
Test: inhibitors of human ALR sulfhydryl oxidase, primary screen, biochemical, H2O2 detection, HRP-luminol luminescence, single point (AID 485317)
Details: purified ALR, DTT oxidation, stronger effect = higher value, concentration not given here

| SMILES | inhibition |
| --- | --- |
| O=C(C1CCN(Cc2ccc(Cl)cc2)CC1)N1CCN(Cc2ccc3c(c2)OCO3)CC1 | -2.64% |
| Cc1ccccc1-n1c(SCC(=O)Nc2cccc3ccccc23)nc(O)cc1=O | 59.8% |
| O=C(CNCCC1=CCCCC1)Nc1ccccc1N1CCCCCC1 | 19.2% |
| Cc1ccc(C2(C)NC(=O)N(CC(=O)N3CC(=O)Nc4ccccc43)C2=O)cc1 (stereo unspecified) | 0.292% |
| O=C(Nc1ccn(Cc2ccccc2F)n1)c1ccc(COc2ccc(Cl)cc2Cl)o1 | -9.12% |
| O=C(c1cc(-c2ccc(O)cc2)on1)N1CCOCC1 | 99% (active) |
| COc1ccc(-c2nnc(SCC(=O)c3ccco3)n2-c2ccccc2)cc1 | -5.92% |
| Cc1ccc(NC(=O)C(C)OC(=O)Cc2c[nH]c3ccccc23)cc1S(=O)(=O)N1CCOCC1 (stereo unspecified) | -3.03% |
| O=c1cc(O)nc(SCc2ccccc2Cl)[nH]1 | 100% (active) |
| O=C(NNS(=O)(=O)c1c(F)cc(F)c(Cl)c1F)C12CC3CC(CC(C3)C1)C2 | -7.91% |
| Cc1cc(C)cc(OCC(=O)Nc2ccc(N3CCOCC3)cc2N2CCOCC2)c1 | 7.88% |
| O=C(NC1CCCCC1)c1ccc(CNc2c(N3CCOCC3)c(=O)c2=O)cc1 | 96.3% (active) |
| COC(=O)c1ccc(CSc2nncn2N)cc1 | -17.1% |
| Cc1ccc(-c2cc(C(=O)N/N=C/C=C/c3ccccc3)n[nH]2)o1 | -7.61% |
| Cc1noc(C)c1S(=O)(=O)N(C)C[C@H]1Oc2ccc(NC(=O)C3CC3)cc2C(=O)N([C@H](C)CO)C[C@@H]1C | 2.82% |
| COc1ccc(N2CCN(C(=O)CNC(=O)c3ccc(Br)o3)CC2)cc1 | 94% (active) |
| CC(=O)c1ccc(NC(=O)CSc2nc3ccccc3c(=O)n2CCCN2CCOCC2)cc1 | 23.1% |
| COc1cccc(NC(=O)COc2cccnc2[N+](=O)[O-])c1 | -5.23% |
| CCn1c(=S)[nH]c2cc(S(=O)(=O)N3CCOCC3)ccc21 | 67.1% |
| Cc1ccc(S(=O)(=O)N2CCCCC2)cc1NC(=O)[C@@H]1CCCN1C(=O)c1cccs1 | -6.24% |
| NC(=O)c1oc2ccccc2c1NC(=O)Cc1ccccc1 | -7.38% |
| COc1cccc(CNC(=O)CCCC(=O)Nc2cccc([N+](=O)[O-])c2)c1 | -3.17% |
| Cc1ccc(Cl)cc1NC(=O)C1CCCN(c2cnccn2)C1 (stereo unspecified) | -6.26% |

| SMILES | inhibition |
| --- | --- |
| CCC(=O)c1ccc(OCC(=O)Nc2ccc(N3CCCCC3)cc2)cc1 | -9.1% |
| Cc1ccc(NNC(=O)C2CCC2)cc1C | 98.5% (active) |
| Cn1sc(NC(=O)c2ccccc2)nc1=O | 88.6% (active) |
| COc1cc(/C=C(\C#N)c2nc3c(s2)CC(C)CC3)ccc1O (stereo unspecified) | 70% |
| COc1ccccc1C(=O)NCC(=O)OCC(=O)NNC(=O)c1ccc(Br)cc1 | 0.892% |
| COC(=O)c1ccc(COc2ccc(/C=C/C(=O)c3ccc(OC)c(CSCC(=O)O)c3)cc2OC)cc1 | 99.4% (active) |
| CCOc1cc(/C=N/NC(=O)c2cc(-c3ccccc3)nc3ccccc23)ccc1O | 12.6% |
| C=CCSc1nnc2c(n1)-c1cccc3cccc-2c13 | 9.81% |
| Cc1ccc(-c2cc(C(=O)NC3CCN(Cc4ccccc4)CC3)c3ccccc3n2)cc1 | 1.58% |
| O=C(Nc1ccccc1N1CCCC1)c1ccc2ccccc2c1 | 77% (active) |
| Cc1ccccc1-c1n[nH]c(=S)n1C | 93.4% (active) |
| CCC(=O)N1CCN=C1SCc1ccc(F)cc1 | 98.7% (active) |
| O=C(COc1ccccc1F)Nc1nc(-c2ccccn2)cs1 | -5.87% |
| CCCC(=O)N1CCc2[nH]c3ccccc3c2C1 | -30.4% |
| Cc1cccc(NS(=O)(=O)c2ccc(C)c(C(=O)NCc3cccnc3)c2)c1 | -5.85% |
| O=C(c1ccco1)N1CCN(c2cccc(Cl)c2)CC1 | 12.7% |
| C[C@H]1CCC(=O)N([C@H](CSc2ccccc2)Cc2ccccc2)CC1 | -5.54% |
| Cc1cccc(-n2cnc(C(=O)NNC(=S)Nc3ccccc3)c2)n1 | 47.8% |
| CCC(CC)NC(=O)/C=C/c1cccc([N+](=O)[O-])c1 | -3% |
| Cc1ccccc1NC(=O)CSC1=NCCN1 | 99.1% (active) |
| COc1ccc(C(=O)NCC2CCCN2S(=O)(=O)c2cccs2)cc1OC (stereo unspecified) | -12.1% |
| CCCCCCSc1ccc(-c2nc3ccc(Cl)cn3c2NCc2ccccc2)cc1 | -0.616% |
| Cc1c(NC(=O)CSCc2ccccc2)cccc1C(=O)O | -23.6% |

| SMILES | inhibition |
| --- | --- |
| CC(C)(C)OC(=O)N[C@H](C(=O)OC(C)(C)C)c1ccc(Br)cc1 | -0.888% |
| O=C(CN1CCN(c2ccccc2O)CC1)NC(=O)NCc1ccccc1 | 13.1% |
| CCN(CC)c1ccc2cc(C(N)=O)/c(=N\NC(=O)c3ccncc3)oc2c1 | 8.16% |
| COc1ccc(C2CC(c3cccs3)=NN2C(=O)CCC(=O)O)cc1OC (stereo unspecified) | 5.58% |
| O=C(NCCCc1ccccc1)C1CCC(=O)N(CCc2ccc(Cl)cc2)C1 (stereo unspecified) | 0.977% |
| O=C(Nc1nnc(-c2ccccc2)o1)c1cccc(S(=O)(=O)N2CCOCC2)c1 | 9.18% |
| Cc1ccc(NC(=O)CSc2nc(CSc3ccc(C)cc3)cc(=O)[nH]2)cc1 | 6.9% |
| COc1cc(/C=N/NC(=O)CNC(=O)c2ccncc2)ccc1OC(C)=O | 40.7% |
| O=C(N/C(=C\c1ccc(F)cc1)C(=O)N1CCCCCC1)c1ccccc1 | 39.9% |
| COc1ccc(NC(=O)CCN2CCCC2)c(OC)c1 | -4.61% |
| Cc1cc(Nc2ccc(Br)cc2)nc2ccccc12 | -3.49% |
| CC(Sc1ccccc1F)C(=O)Nc1cccc(S(=O)(=O)N2CCOCC2)c1 (stereo unspecified) | -3.71% |
| CCCc1nc2ccccc2c(=O)n1/N=C/c1ccc(O)c(O)c1 | 98.6% (active) |
| O=C(/C=C/c1ccccc1)Oc1coc(CSc2ncccn2)cc1=O | 97.4% (active) |
| COc1cccc(OCCOc2cccc(/C=N/n3cnnc3)c2)c1 | -9.36% |
| COc1ccc(N2CCN(C(=O)c3cccs3)CC2)cc1 | 93.9% (active) |
| Cc1cc(C)c(C)c(S(=O)(=O)N2CCN(C(=O)c3ccc4c(=O)n5c(nc4c3)CCC5)CC2)c1C | -2.44% |
| COc1ccc(C(=O)Nc2ccc(N3CCC(C)CC3)cc2)cc1Br | -4.62% |
| COc1cccc(C2SCC(=O)N2c2cccc(C)c2)c1OC (stereo unspecified) | -42.2% |
| O=C(CSc1nnc(-c2cccs2)n1Cc1ccco1)c1ccc2c(c1)OCO2 | 0.1% |
| COc1ccc(-c2nc3cnccn3c2NC(C)(C)CC(C)(C)C)cc1O | 99.6% (active) |
| O=C(c1cccs1)N1CCN(C(=O)N2CCOCC2)CC1 | 5.71% |
| COc1ccc(C(=O)N(Cc2ccccc2)c2ccc(C)cc2)cc1S(=O)(=O)N1CCOCC1 | 18.8% |

| SMILES | inhibition |
| --- | --- |
| CC(=O)c1ccc2c(c1)c1ccccc1n2CC(C)C | -8.57% |
| CN=C(Nc1cccc(S(=O)(=O)N2CCOCC2)c1)c1ccccc1 | -1.77% |
| COc1ccc(-c2csc(NC(=O)COC(=O)c3ccc(Br)o3)n2)cc1 | 53.6% |
| CC1=CC(C)(C)Nc2ccc(OC(=O)C(Cc3ccccc3)N3C(=O)C4CCCCC4C3=O)cc21 (stereo unspecified) | -22.1% |
| COc1cccc(NC(=O)Cn2c3ccc(F)cc3c3nc4n(c(=O)c32)CCS4)c1 | -3.06% |
| Cc1ccc(Nc2c3c(nc4ccccc24)CCC3)cc1 | 98.4% (active) |
| Cc1ccc(OCc2nc3ccccc3n2C)cc1 | -6.95% |
| O=C(COC(=O)c1ncc(Cl)c(Cl)c1Cl)NNC(=O)c1ccccc1 | 8.83% |
| COc1ccc(CNC(=O)COC(=O)CCS(=O)(=O)c2ccc(C)cc2)cc1OC | 2.97% |
| COc1cc(S(=O)(=O)N2CCN(C(=O)C3CC3)CC2)ccc1NC(C)=O | -5.34% |
| COc1ccc(C(=O)NCC(c2ccco2)N2CCc3ccccc32)cc1OC (stereo unspecified) | 72.4% |
| O=c1nc(N/N=C/c2ccco2)cn[nH]1 | -0.901% |
| Cc1ccc(NC(=O)C2CCC(C(C)(C)C)CC2)cc1S(=O)(=O)N1CCOCC1 (stereo unspecified) | -0.467% |
| COc1cc(NC(=O)CSC(=S)N2CCCC2)c(OC)cc1Cl | -2.05% |
| CN(C)CC(O)COc1ccc(C(C)(C)c2ccc(OCC(O)CN(C)C)cc2)cc1 (stereo unspecified) | -9.59% |
| O=C(CN1CCN(c2cccc(Cl)c2)CC1)Nc1ccc(S(=O)(=O)N2CCOCC2)cc1 | -14.5% |
| COc1ccc(COC(=O)N/N=C(\C)CC(=O)Nc2ccc(Cl)cc2)cc1 | -4.07% |
| Cc1cc(C(=O)Nc2nnc(C3CC3)s2)c(C)s1 | -0.2% |
| Cc1sc2nc(CSCC(=O)Nc3c(Cl)cccc3Cl)[nH]c(=O)c2c1C | 36.7% |
| COc1ccc(C(=O)CSc2nnc(-c3ccco3)o2)cc1 | 19.8% |
| Cc1ccc(-c2nn(-c3ccccc3)cc2CN(Cc2ccccc2)C(=O)CCC(=O)O)o1 | 97.6% (active) |
| COc1ccc(-c2cc(C(F)(F)F)nc(SCCC(=O)NCc3ccco3)n2)cc1 | 96.7% (active) |

Source: PubChem BioAssay AID485317 (Broad Institute, 2010)
